# How the values were obtained:
# Experiment in all cases: DAPPL (digital affinity profiling via proximity ligation, sequencing); 10 mM Tris-HCl pH 7.5, 50 mM NaCl, 1 mM DTT, 4% glycerol, room temperature, 30 min; GST-TFs on glutathione beads, 16-mer random dsDNA library, 0.1% formaldehyde crosslink after washing; high values mean tight binding
# Details in all cases: protein: recombinant; tags: N-terminal GST; dsDNA, one strand shown
# [1] = biological target: T1, ELK4 (Homo sapiens, UniProt P28324-2 1-405)
# T1 sequence: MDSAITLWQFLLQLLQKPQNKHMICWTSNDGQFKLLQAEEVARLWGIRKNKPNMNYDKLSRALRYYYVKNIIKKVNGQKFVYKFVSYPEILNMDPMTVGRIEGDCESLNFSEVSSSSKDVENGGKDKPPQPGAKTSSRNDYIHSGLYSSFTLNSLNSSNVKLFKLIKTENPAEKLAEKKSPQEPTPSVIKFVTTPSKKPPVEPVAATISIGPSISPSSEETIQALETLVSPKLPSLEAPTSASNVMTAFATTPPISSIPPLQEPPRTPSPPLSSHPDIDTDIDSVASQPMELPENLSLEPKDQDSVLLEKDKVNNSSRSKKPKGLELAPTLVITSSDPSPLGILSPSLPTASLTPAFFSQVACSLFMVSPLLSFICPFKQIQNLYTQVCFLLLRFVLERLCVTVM
# Procedure, shortened: (§1)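 Yeast served to express human transcription factors as GST fusions, which were then captured on glutathione beads and labelled with DNA barcodes. Pooled with a tag-only sample, they were incubated with 200 nmole of a 16-mer random double-stranded DNA library for 30 min at room temperature in Tris/NaCl/DTT/glycerol buffer, washed, crosslinked with 0.1% formaldehyde, ligated by proximity, amplified by PCR and sequenced. Dividing each hexamer's read frequency for a factor by its frequency for the tag-only sample gives the binding signal.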
# [2] = biological target: T2, ETV2 (Homo sapiens, UniProt O00321 1-342)
# T2 sequence: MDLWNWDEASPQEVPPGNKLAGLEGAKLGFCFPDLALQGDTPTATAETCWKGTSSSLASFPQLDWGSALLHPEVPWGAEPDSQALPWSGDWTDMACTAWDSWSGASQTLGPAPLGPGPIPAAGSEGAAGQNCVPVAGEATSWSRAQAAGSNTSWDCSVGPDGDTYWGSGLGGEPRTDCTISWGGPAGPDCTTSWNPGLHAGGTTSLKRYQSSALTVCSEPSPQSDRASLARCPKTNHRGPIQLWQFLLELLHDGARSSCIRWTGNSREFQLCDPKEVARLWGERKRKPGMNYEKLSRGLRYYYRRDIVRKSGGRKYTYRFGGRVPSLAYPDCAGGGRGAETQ
# Procedure, shortened: as §1
# [3] = biological target: T3, ELF3 (Homo sapiens, UniProt P78545 1-371)
# T3 sequence: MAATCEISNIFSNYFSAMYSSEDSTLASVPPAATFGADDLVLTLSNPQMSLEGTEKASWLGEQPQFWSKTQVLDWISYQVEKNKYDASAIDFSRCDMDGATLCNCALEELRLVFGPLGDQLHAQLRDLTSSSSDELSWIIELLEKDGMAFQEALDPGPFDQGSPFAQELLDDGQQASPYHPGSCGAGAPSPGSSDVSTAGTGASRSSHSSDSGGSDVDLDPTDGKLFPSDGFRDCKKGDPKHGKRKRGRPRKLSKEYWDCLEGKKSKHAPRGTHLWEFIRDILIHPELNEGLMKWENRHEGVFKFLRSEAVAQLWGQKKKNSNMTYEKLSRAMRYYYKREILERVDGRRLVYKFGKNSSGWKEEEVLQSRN
# Procedure, shortened: as §1
# [4] = biological target: ETV1 (Homo sapiens, UniProt P50549 1-477)
# Procedure, shortened: as §1
# [5] = biological target: T4, ERF (Homo sapiens, UniProt P50548 1-548)
# T4 sequence: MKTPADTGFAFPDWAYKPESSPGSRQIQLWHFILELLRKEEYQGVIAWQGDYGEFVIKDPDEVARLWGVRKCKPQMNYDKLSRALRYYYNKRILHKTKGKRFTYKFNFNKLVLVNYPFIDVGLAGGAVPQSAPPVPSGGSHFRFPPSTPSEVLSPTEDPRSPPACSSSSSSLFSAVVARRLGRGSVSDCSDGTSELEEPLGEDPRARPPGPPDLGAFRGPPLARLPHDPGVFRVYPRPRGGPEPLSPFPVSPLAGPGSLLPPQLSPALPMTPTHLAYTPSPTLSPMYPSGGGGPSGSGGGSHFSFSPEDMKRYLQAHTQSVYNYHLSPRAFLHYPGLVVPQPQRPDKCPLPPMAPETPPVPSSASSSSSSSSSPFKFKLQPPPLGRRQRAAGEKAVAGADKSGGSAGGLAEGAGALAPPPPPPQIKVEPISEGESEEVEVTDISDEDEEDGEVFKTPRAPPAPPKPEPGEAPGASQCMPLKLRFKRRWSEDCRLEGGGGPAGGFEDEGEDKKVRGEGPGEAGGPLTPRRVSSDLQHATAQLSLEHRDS
# Procedure, shortened: as §1
# [6] = biological target: T5, ETV3L (Homo sapiens, UniProt Q6ZN32 1-361)
# T5 sequence: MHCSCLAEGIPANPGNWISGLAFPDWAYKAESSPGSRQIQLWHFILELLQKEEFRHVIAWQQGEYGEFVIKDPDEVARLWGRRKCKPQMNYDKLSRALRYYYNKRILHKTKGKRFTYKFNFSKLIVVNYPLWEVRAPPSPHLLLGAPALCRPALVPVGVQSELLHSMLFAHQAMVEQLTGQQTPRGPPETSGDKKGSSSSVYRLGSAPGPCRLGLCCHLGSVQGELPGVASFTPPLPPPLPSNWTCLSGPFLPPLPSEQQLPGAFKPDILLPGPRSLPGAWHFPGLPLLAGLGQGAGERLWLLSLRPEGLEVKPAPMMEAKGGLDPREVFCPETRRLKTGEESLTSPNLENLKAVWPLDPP
# Procedure, shortened: as §1
# [7] = biological target: T6, ETS2 (Homo sapiens, UniProt P15036 1-469)
# T6 sequence: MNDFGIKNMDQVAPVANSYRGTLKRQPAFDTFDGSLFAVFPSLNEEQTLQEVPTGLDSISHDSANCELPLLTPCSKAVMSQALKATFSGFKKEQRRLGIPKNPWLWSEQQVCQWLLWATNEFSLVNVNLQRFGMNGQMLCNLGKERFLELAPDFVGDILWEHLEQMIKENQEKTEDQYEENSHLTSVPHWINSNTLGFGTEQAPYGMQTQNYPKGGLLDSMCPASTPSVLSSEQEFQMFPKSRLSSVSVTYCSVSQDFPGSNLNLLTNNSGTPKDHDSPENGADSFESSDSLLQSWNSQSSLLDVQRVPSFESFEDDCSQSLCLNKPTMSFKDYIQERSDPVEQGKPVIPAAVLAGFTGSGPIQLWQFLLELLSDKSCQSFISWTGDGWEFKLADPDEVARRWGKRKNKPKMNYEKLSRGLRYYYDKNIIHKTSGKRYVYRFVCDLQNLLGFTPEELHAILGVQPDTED
# Procedure, shortened: as §1
# [8] = biological target: T7, ETV7 (Homo sapiens, UniProt Q9Y603 1-341)
# T7 sequence: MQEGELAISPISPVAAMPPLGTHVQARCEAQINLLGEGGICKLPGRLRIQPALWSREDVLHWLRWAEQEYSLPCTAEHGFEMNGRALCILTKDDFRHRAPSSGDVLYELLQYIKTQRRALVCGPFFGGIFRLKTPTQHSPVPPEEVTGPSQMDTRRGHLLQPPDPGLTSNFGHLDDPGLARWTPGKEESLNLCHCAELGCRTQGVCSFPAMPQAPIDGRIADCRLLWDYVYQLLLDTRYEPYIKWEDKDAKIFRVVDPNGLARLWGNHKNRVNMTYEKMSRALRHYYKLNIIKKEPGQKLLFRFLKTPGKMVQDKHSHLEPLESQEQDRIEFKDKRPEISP
# Procedure, shortened: as §1
# [9] = biological target: T8, ETV3 (Homo sapiens, UniProt P41162-2 1-143)
# T8 sequence: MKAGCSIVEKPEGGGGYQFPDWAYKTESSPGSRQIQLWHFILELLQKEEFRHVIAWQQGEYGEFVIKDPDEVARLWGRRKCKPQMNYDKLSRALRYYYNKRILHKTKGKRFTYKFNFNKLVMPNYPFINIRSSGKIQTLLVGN
# Procedure, shortened: as §1
# [10] = biological target: ETV6 (Homo sapiens, UniProt P41212 1-452)
# Procedure, shortened: as §1
# Sequence of ETV6 (P41212 whole entry): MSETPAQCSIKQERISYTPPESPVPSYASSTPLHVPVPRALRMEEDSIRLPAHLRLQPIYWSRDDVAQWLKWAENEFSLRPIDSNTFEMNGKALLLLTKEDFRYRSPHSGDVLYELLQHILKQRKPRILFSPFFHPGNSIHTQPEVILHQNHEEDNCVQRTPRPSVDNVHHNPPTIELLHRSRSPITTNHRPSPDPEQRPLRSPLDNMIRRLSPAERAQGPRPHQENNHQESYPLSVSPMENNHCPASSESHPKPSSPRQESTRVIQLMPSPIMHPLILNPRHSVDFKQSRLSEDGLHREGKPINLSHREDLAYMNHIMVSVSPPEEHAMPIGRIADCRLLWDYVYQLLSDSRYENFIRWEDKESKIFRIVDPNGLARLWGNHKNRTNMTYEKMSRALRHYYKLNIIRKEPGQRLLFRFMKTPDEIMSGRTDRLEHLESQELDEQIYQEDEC
# Sequence of ETV1 (P50549 whole entry): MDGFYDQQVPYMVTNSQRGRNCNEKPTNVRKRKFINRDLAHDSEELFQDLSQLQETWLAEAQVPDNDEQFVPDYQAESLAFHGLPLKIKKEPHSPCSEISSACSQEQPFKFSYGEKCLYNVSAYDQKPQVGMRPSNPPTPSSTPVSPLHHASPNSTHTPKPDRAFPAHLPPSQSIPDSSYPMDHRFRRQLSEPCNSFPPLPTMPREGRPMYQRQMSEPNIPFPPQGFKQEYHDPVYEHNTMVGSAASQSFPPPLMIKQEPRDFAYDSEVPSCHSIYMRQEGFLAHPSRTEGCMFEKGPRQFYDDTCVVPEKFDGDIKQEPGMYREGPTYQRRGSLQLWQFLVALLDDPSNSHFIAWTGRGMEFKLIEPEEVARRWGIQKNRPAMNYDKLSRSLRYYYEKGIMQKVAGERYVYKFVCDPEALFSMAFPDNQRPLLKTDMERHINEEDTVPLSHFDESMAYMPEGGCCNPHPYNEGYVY
sequence,measurement,setting,value
CGTTGC,binding signal,[1],"1.16 fold enrichment (6-mer frequency, TF over GST control)"
same,binding signal,[2],"1.12 fold enrichment (6-mer frequency, TF over GST control)"
same,binding signal,[3],"1.07 fold enrichment (6-mer frequency, TF over GST control)"
same,binding signal,[4],"1.18 fold enrichment (6-mer frequency, TF over GST control)"
same,binding signal,[5],"1.13 fold enrichment (6-mer frequency, TF over GST control)"
same,binding signal,[6],"1.17 fold enrichment (6-mer frequency, TF over GST control)"
same,binding signal,[7],"1.2 fold enrichment (6-mer frequency, TF over GST control)"
same,binding signal,[8],"1.03 fold enrichment (6-mer frequency, TF over GST control)"
same,binding signal,[9],"1.16 fold enrichment (6-mer frequency, TF over GST control)"
same,binding signal,[10],"1.04 fold enrichment (6-mer frequency, TF over GST control)"
